Here are results for 40 compounds from PubChem BioAssay (NCI).

The panel holds about 83,000 compounds, 20% with a hit somewhere; the sample as a whole holds those more often.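 Activity criterion: percent growth below 10, measured after cells in 96-well plates were exposed to a single compound concentration for 48 hours.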 Activity calls are given as the source filed them.

For the test, the system named is NCI-H460 lung. In words: NCI-60 one-dose screen, 48 h (100 = growth as untreated, 0 = no growth, -100 = all killed). As to conditions: 10 µM unless noted. The protocol:
Growth inhibition of the NCI-H460 human Non-Small Cell Lung tumor cell line is measured as a screen for anti-cancer activity. Cells are grown in 96 well plates and exposed to the test compound for 48 hours. Compounds are tested at a single concentration, which is 10^-5 M for most compounds. The reported endpoint is percent growth (GI% or GIPRCNT), where numbers from 0 - 100% represent growth inhibition, and numbers from -100% - 0 represent cell death. For example, a value of 40 represents 60% growth inhibition. A value of 0 means no net growth occurred over the course of the experiment. A value of -40 indicates 40% of cells at the beginning of the experiment died by the end of the experiment. A value of -100 means all cells are dead at the end of the experiment.
NCI-60 Human Tumor Cell Lines Screen was performed using the standard one-dose NCI protocol, which is described in more detail at https://dtp.cancer.gov/discovery_development/nci-60/default.htm.
Compounds with GIPRCNT values below 10 were considered active. Activity score was based on GIPRCNT using the following formula: […]
Score is 0 for GIPRCNT values of 100 or above, 50 for GIPRCNT values of 0, and 100 for GIPRCNT values of -100.
On to `O=C(/C=C/c1ccccc1)c1ccccc1O`, for which the growth is 93.2% (inactive).
For `Nc1nc(N)c2cc(Sc3cccc(C(F)(F)F)c3)ccc2n1`, the growth was 14.9% (inactive).
Consider `O=C1C=C(Cl)C(=O)c2ccccc21`, for which the growth was 101% (inactive).
The same measure for `S=C(S)OCN1CCOCC1`: 90.3% (inactive).
`O=C(Cc1ccccc1)C(F)(F)F`: the growth was 103% (inactive).
In the case of `COC(=O)c1ccc(=O)c2nc3/c(=C/O)c(O)cc(=O)c3[nH]c12`, the growth is 19.9% (inactive).
As to `CCOC(=O)/C(=C\c1ccc2ccccc2c1)P(=O)(OCC)OCC`, the growth is 20% (inactive).
For `O=C(O)c1ccc2c(c1)C(=O)c1ccccc1C2=O`, the growth was 105% (inactive).
The same measure for `CCCCCCCCCCCCCCCc1ccc(C(=O)C[n+]2ccccc2)cc1`: -80.6% (active); for `O=C(Nc1ccc(Cl)c(Cl)c1)OCc1ccco1`: 26.4% (inactive); for `NC(=S)N/N=C\c1nccc2c(N)cccc12`: 3.27% (active).
The figure for `S=C=Nc1ccc(N2CCOCC2)cc1` is 99.8% (inactive).
Take `CC[n+]1ccc(Nc2ccc(NC(=O)c3ccc(Nc4cc[n+](CC)c5ccc([N+](=O)[O-])cc45)cc3)cc2)cc1`: the growth is 77% (inactive).
The same measure for `COc1ccc2c(c1)c(CC(=O)O)c(C)n2C(=O)c1ccc(Cl)cc1`: 101% (inactive).
For the compound `CCOc1cc(F)c([N+](=O)[O-])cc1[N+](=O)[O-]`, the growth is 106% (inactive).
For the compound `CCCCCC[C@@H](O)C/C=C\CCCCCCCC(=O)OCCOC`, the growth is 107% (inactive).
On to `O=C1CSC(=S)N1Cc1cccnc1`, for which the growth was 106% (inactive).
With `c1ccc(C2NCCNC2c2ccccc2)cc1` (stereo not given), the growth is 109% (inactive).
On to `O=C(O)c1cccc2cccc(-c3c4ccc(=O)c(O)c-4oc4c(O)c(O)ccc34)c12`, for which the growth was 100% (inactive).
In the case of `CN(C)c1ccc(/C=C/c2sc3ccc4ccccc4c3[n+]2C)cc1`, the growth was -40.9% (active).
Take `Oc1c(Cl)cc(Cl)cc1C=NCC1CCC(CN=Cc2cc(Cl)cc(Cl)c2O)CC1` (stereo not given): the growth was 108% (inactive).
The figure for `COc1ccc(C(OCC2OC(n3ccc(NC(=O)c4ccccc4)nc3=O)C(O)C2O)(c2ccccc2)c2ccccc2)cc1` (stereo not given) is 15.5% (inactive).
The same measure for `CN1CSC(=S)N(Cc2ccccc2)C1`: 108% (inactive); for `C(=N\Nc1ccc2ccccc2n1)/c1ccccn1`: 3.31% (active); for `Oc1ccc2ccccc2c1N=Nc1nccs1`: 10.2% (inactive).
As to `Clc1ccc(Cc2nc3ccccc3s2)cc1`, the growth was 105% (inactive).
The figure for `O=C(CCl)N(c1ccccc1)c1ccccc1` is 111% (inactive); for `CCOc1ccc(Nc2nc3c(s2)C(=O)c2ccccc2C3=O)cc1` it is 94.4% (inactive); for `CC(C)(C)c1ccc(O)c(Br)c1` it is 95.6% (inactive).
Take `CCOC(=O)c1c(C)[nH]c2ccc(O)cc12`: the growth was 98.3% (inactive).
On to `Fc1ccc(NCCS)cc1`, for which the growth is 102% (inactive).
The same measure for `Cc1ccc(/C=C2\CNC/C(=C\c3ccc(C)cc3)C2=O)cc1`: -47.1% (active).
The same measure for `O=C(OC12CC3CC(CC(C3)C1)C2)c1ccc(NCc2cc(O)ccc2O)cc1`: 3.32% (active); for `NC(CS/C(Cl)=C/Cl)C(=O)O` (stereo not given): -45.9% (active); for `O=[N+]([O-])c1ccc([I+]c2ccccc2)cc1`: 4.38% (active).
As to `CCCN(CCC)C(=O)c1ccc(C)cc1`, the growth was 99.8% (inactive).
The figure for `O=C1c2ccccc2C(=O)c2c(O)c(Cl)cc(O)c21` is 100% (inactive).
The same measure for `CCCCCCC1N=C(N)N=C(N)N1c1cccc(Cl)c1` (stereo not given): 18.4% (inactive); for `CCOc1ccc(C(CN2CCOCC2)C(C)=O)cc1OC` (stereo not given): 108% (inactive); for `CC(C)(C)c1ccc(O)c(-c2ccccc2)c1`: 112% (inactive).
